This is an account of results in paper PMC8384837, “Expanding the binding specificity for RNA recognition by a PUF domain”.

Common to all, as to experiment: yeast three-hybrid, YBZ-1, SC-Leu-His + 0.5 mM 3-AT, 4 days
Common to all, as to conditions: tags: N-Gal4 AD-HA kept; label: inside an RPR1-promoter hybrid RNA with tandem MS2 sites; ssRNA

Test [1] has as its target PUM1 PUF domain R5-GTE (Homo sapiens, UniProt Q14671 828-1176, C1007G;R1008T;Q1011E). In outline: (§1)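 Sequencing with Illumina followed PCR amplification of the repeat regions from transformants grown four days on SC-Leu (input) or SC-Leu-His + 0.5 mM 3-AT (selection). The transformants were strain YBZ-1 with a LexA–MS2 coat fusion and a HIS3 reporter, carrying Pumilio-1 PUF domain libraries and matching RNA elements. The interaction score is the log change in variant frequency from input to selection, computed in log2 with a pseudocount of 1 for absent variants.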

The target of test [2] is PUM1 PUF domain R5-RYL (Homo sapiens, UniProt Q14671 828-1176, C1007R;R1008Y;Q1011L). In outline: as §1
Test [3] has as its target PUM1 PUF domain R5-YRR (Homo sapiens, UniProt Q14671 828-1176, C1007Y;Q1011R). A digest of the protocol: as §1
For test [4], the target named is PUM1 PUF domain R1-RRT (Homo sapiens, UniProt Q14671 828-1176, S863R;Q867T). In outline:
as §1

Test [5] deals with PUM1 PUF domain R7-AVR (Homo sapiens, UniProt Q14671 828-1176, S1079A;N1080V;E1083R). In outline: as §1
Test [6] addresses PUM1 PUF domain R7-KRE (Homo sapiens, UniProt Q14671 828-1176, S1079K;N1080R). In outline:
as §1

Test [7] deals with T1, PUM1 PUF domain R6-AYR (Homo sapiens, UniProt Q14671 828-1176, N1043A;Q1047R).
T1 sequence: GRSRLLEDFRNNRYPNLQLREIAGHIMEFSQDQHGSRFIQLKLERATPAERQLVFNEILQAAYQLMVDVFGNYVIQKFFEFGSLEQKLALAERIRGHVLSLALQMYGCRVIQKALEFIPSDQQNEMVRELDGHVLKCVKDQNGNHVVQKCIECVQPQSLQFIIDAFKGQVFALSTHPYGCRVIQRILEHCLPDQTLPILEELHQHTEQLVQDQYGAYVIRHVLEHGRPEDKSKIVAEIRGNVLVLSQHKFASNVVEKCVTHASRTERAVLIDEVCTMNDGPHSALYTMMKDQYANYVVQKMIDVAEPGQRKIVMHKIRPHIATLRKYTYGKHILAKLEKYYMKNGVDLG
A digest of the protocol:
as §1

For test [8], the target named is PUM1 PUF domain R7-QRK (Homo sapiens, UniProt Q14671 828-1176, S1079Q;N1080R;E1083K). A digest of the protocol: as §1

Chain of PUM1 PUF domain R1-RRT (Q14671 828-1176 S863R/Q867T): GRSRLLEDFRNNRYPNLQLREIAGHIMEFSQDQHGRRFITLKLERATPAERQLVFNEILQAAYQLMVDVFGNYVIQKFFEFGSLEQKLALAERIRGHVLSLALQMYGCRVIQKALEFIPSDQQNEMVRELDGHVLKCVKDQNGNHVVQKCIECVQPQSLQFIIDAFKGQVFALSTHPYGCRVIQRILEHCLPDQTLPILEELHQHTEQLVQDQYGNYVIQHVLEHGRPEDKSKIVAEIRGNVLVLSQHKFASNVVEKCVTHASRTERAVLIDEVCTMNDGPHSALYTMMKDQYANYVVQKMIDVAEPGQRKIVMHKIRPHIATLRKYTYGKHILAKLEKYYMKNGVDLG

For the sequence “GGCUAGAACUAGUGGAUCCCCCGGCGCCCGGCGGCUCGAGCCCGGGUAAGUGUGAAUAGUCUGCAUGCCGCCGGGCGCCAUGCCUGCAGGUCGACUCUAGAAAACAUG”, the figures for the binding signal in test [1] and in test [2] were 3.8 log2 enrichment (interaction score) and 3.39 log2 enrichment (interaction score), respectively.

On to “GGCUAGAACUAGUGGAUCCCCCGGCGCCCGGCGGCUCGAGCCCGGGUAAGUGUUAAUAGUCUGCAUGCCGCCGGGCGCCAUGCCUGCAGGUCGACUCUAGAAAACAUG”, for which the binding signal in test [3] is 1.61 log2 enrichment (interaction score).

With “GGCUAGAACUAGUGGAUCCCCCGGCGCCCGGCGGCUCGAGCCCGGGUAAGUGUAAAUCGUCUGCAUGCCGCCGGGCGCCAUGCCUGCAGGUCGACUCUAGAAAACAUG”, the binding signal in test [4] was 4.11 log2 enrichment (interaction score).

As for “GGCUAGAACUAGUGGAUCCCCCGGCGCCCGGCGGCUCGAGCCCGGGUAAGUGUAAAUUGUCUGCAUGCCGCCGGGCGCCAUGCCUGCAGGUCGACUCUAGAAAACAUG”, in test [4], the binding signal is 4.21 log2 enrichment (interaction score).

As to “GGCUAGAACUAGUGGAUCCCCCGGCGCCCGGCGGCUCGAGCCCGGGUAAGUUUAAAUAGUCUGCAUGCCGCCGGGCGCCAUGCCUGCAGGUCGACUCUAGAAAACAUG”, the results for the binding signal in test [5] and in test [6] were 3.46 log2 enrichment (interaction score) and 3.62 log2 enrichment (interaction score), respectively.

With “GGCUAGAACUAGUGGAUCCCCCGGCGCCCGGCGGCUCGAGCCCGGGUAAGUGCAAAUAGUCUGCAUGCCGCCGGGCGCCAUGCCUGCAGGUCGACUCUAGAAAACAUG”, the binding signal in test [7] is 3.72 log2 enrichment (interaction score).

As for “GGCUAGAACUAGUGGAUCCCCCGGCGCCCGGCGGCUCGAGCCCGGGUAAGUCUAAAUAGUCUGCAUGCCGCCGGGCGCCAUGCCUGCAGGUCGACUCUAGAAAACAUG”, the results for the binding signal in test [8] and in test [6] were 2.27 log2 enrichment (interaction score) and 4.01 log2 enrichment (interaction score), respectively.
